Compound activity (PubChem)
MBNL1 CUG block – inhibitors of human MBNL1 binding to CUG repeat RNA; Q9NR56; TR-FRET MBNL1-His/biotin-(CUG)12 binding, 665/545 ratio; Potency, µM (titrated, usually from 57.5 µM), for the others: at the top dose activity change, negative = inhibition, usual class: inhibitors; 280,000 tested, 0.036% active; AID 2675; active = well fitted inhibition curve with a large enough effect in the signal ratio, with a control signal flat, not every such curve was filed as active; inconclusive = small, poorly fitted or top-dose-only effect, or effect the other way, or a change in a side signal; inactive = no such curve, though single readings can be large or run the other way; the % refers to the signal ratio; also: potency is read from the fitted curve at half-maximal effect; % is scaled to controls: 0 for no effect and ±100 for the full control effect
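TR-FRET between His-tagged MBNL1 and biotin-(CUG)12 RNA, detected with Tb anti-His antibody (0.055 ng/ul) and streptavidin-XL665 (5 nM), 60 min at room temperature. Compounds titrated 92 nM to 58 uM; 665/545 nm ratio normalized to buffer and complex controls.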
TCR act – T cell receptor activation; Potency, µM (titrated, usually from 9.22 µM), for the others: at the highest dose activation of IL-2 secretion, usual class: activators; 330,000 tested, under 10 active; primary human leukocytes, anti-CD3, IL-2 HTRF, 48 h; also: % of control where 0% means no effect
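Primary human leukocytes incubated 48 hr with anti-CD3 beads plus compound, without co-stimulation. Secreted IL-2 measured by HTRF (europium cryptate/d2 anti-IL-2 pair, 320 nm excitation, 665 nm emission).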
Mito fusion yeast – blocks mitochondrial division or promotes mitochondrial fusion; S. cerevisiae fusion-defective mutant growth rescue, CellTiterGlo 48 h; Potency, µM (doses to about 46.1 µM), without a hit: top-dose growth rescue (activation), most hits filed as activators; 320,000 tested, 0.23% active; also: potency is read from the fitted curve at half-maximal effect; % of control where 0% means no effect; nearly all actives have a fitted effect of over 45% in size
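S. cerevisiae fusion-defective temperature-sensitive mutants (e.g. fzo1-1, mgm1-5) grown 48 h at 37C in YPEG (ethanol/glycerol non-fermentable) medium with 23 nl compound per well; growth rescue read as CellTiterGlo luminescence.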
Glioma ERSR ind – ER stress response induction in glioma | U87-MG GRP78 promoter luciferase reporter, 16 h | Potency, µM, inactives show at the top dose activation, actives largely listed as activators | 420,000 tested, 0.02% active; also: potency is read from the fitted curve at half-maximal effect; series mostly up to about 76 µM; % of control where 0% means no effect; nearly all actives have a fitted effect of over 35% in size
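ERSR induction read as luciferase luminescence (Bright-Glo, 10 min at room temperature) in stably transfected human U87-MG glioma cells exposed to compounds for 16 h, using GRP78 as sensor.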
ClpP mod – qHTS Assay for Activators of ClpP | ATP-dependent Clp protease proteolytic subunit (Bacillus subtilis (strain 168)), P80244 | purified B. subtilis ClpP, FRET peptide cleavage, 20 min | Potency, µM (highest dose often 57.5 µM), for inactives: top-dose activity change, negative = active | 340,000 tested, 1.9% active; active = well fitted falling curve with a large enough effect; inconclusive = small, poorly fitted or top-dose-only effect; inactive = no such curve, though single readings can be large or run the other way; also: potency is read from the fitted curve at half-maximal effect; the source files actives as falling curves though it sought activators and does not explain the sign; nearly all actives have a fitted effect of over 65% in size
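FRET quenching reversal measured ClpP activation: 10 microg/mL B. subtilis ClpP at pH 8 with the FRET-FV decapeptide, read at 430 nm after 320 nm excitation. The 20-min minus 0-min signal was scaled between DMSO/no-enzyme wells and ADEP (5.8 microM final).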
AT treatment – candidate therapy for ataxia-telangiectasia | F2112 A-T fibroblasts, KAP-1 phosphorylation AlphaLISA; neocarzinostatin DNA damage 30 min before lysis | Potency, µM (top dose mostly 57.5 µM), inactives show at the top dose activation, actives largely listed as activators | 320,000 tested, 0.19% active | AID 485349; also: potency is read from the fitted curve at half-maximal effect; % of control where 0% means no effect; nearly all actives have a fitted effect of over 45% in size
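ATM-like activity read as KAP-1 phosphorylation via AlphaLISA donor/acceptor antibody pairs after lysis and 6 hr at 25C. Cells were ATM-null patient fibroblasts (F2112, hTERT), dosed 60 min, then exposed to the DSB inducer NCS for 30 min.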
Starred values were filed as active, the others as inactive; u = inconclusive; x = no result given; ! = not active in a repeat; [ ] = dose if it differs, or a comment. Shown are actives, neighbours in structure and some others; about 1.8% of the full set was active somewhere. Unless noted, calls follow the shape of the dose curve; as a rule, active = well fitted curve in the direction sought with a large enough effect; inconclusive = small, poorly fitted or top-dose-only effect, or another doubt; inactive = no such curve, though single readings can be large; an effect the other way counts as inactive or inconclusive.

SMILES	MBNL1 CUG block	TCR act	Mito fusion yeast	Glioma ERSR ind	ClpP mod	AT treatment
N[C@@H](Cn1ccc(=O)c(O)c1)C(=O)O	x	x	-12.8%	-4.1%	x	x
CCOC(=O)C1CCN(Cc2ccc(Cl)nc2)CC1	7.5%	-5.2%	-9.8%	-3.2%	x	0.0%
COc1ccc(Cl)cc1NC(=O)C1CCN(c2nnc(C)c3c(C)n(-c4ccccc4)nc23)CC1	x	x	x	-3.0%	28.2µM*	x
CC1(C)C(C=C(Cl)Cl)C1C(=O)OCc1cccc(Oc2ccccc2)c1 (stereo unspecified)	x	4.3%	19.6%	-3.4%	0.1%	39.8µM*
Cc1c(F)c(F)c(COC(=O)C2C(/C=C(\Cl)C(F)(F)F)C2(C)C)c(F)c1F (stereo unspecified)	x	x	x	3.6%	x	x
Oc1ccc(-c2cccnc2)cc1CNC1CN2CCC1CC2 (stereo unspecified)	x	x	x	1.3%	x	x
CCN(CC)C(=O)N[C@H]1C=C2c3cccc4[nH]cc(c34)C[C@@H]2N(C)C1	x	x	x	-5.4%	x	x
COc1ccc(S(=O)(=O)NCC2CCC(C(=O)N3CCC4(CC3)OCCO4)CC2)cc1 (stereo unspecified)	3.3%	1.8%	-1.3%	-3.5%	10µM*	x
CCCN1CCc2cc(O)cc3c2[C@H]1Cc1ccc(O)c(O)c1-3	x	9.7%	19.4%	-14.5%	u	x
CN(C)CCN(Cc1ccccc1)c1ccnc(N(C)C)c1C#N	-2.0%	9.4%	-2.6%	-2.2%	31.6µM*	-2.9%
CC(C)(C)OC(=O)C(Br)CCBr (stereo unspecified)	x	x	x	-5.9%	x	x
COC(=O)C1=C(c2ccc(Cl)c(C(F)(F)F)c2)C[C@@H]2CC[C@H]1N2C(=O)NCCOc1ccc(OC)cc1	x	-1.5%	26.1%	-2.8%	-2.7%	20µM*
CCCC[C@@H](C)[C@@H](OC(=O)C[C@@H](CC(=O)O)C(=O)O)[C@H](C[C@@H](C)C[C@H](O)CCCC[C@@H](O)C[C@H](O)[C@H](C)N)OC(=O)C[C@H](CC(=O)O)C(=O)O	x	x	x	-2.7%	x	x
Nc1c(C(=O)NCCN2CCOCC2)c2nc3ccccc3nc2n1Cc1ccco1	u	-0.1%	-0.2%	0.1%	15.8µM*	16.0%
COc1cc(-c2ccc(-[n+]3nc(-c4ccccc4)nn3-c3ccc([N+](=O)[O-])cc3)c(OC)c2)ccc1-[n+]1nc(-c2ccccc2)nn1-c1ccc([N+](=O)[O-])cc1	x	x	x	-12.0%	x	x
O=C(CNC(=O)c1ccc(Br)cc1)Nc1ccc(Br)cc1C(=O)c1ccccc1	6.7%	-3.3%[46.1 µM]	17.8µM*	-6.0%	-0.3%	-3.0%
CCCNc1oc(-c2cccc3ccccc23)nc1C#N	8.1%	-1.1%	-2.2%	1.3%	28.2µM*	30.5%
COc1ccc(C(=O)CCNc2ccc(F)cc2)cc1	-8.9%	-20.5%	-5.1%	0.2%	28.2µM*	32.2%
CCOC(=O)C1CCCN(Cc2ccc(-c3ccccc3)cc2)C1 (stereo unspecified)	-16.9%	0.1%	-0.2%	-0.5%	0.7%	25.1µM*
Cc1cc(N2CCCCC2)nc2ccc(NC(=O)CCC(=O)N3CCN(c4cccc(Cl)c4)CC3)cc12	x	x	x	-1.9%	31.6µM*	x
Cc1ccc2c(c1)Cc1c(C(=O)NN3CCCCC3)nn(-c3ccc(Cl)cc3Cl)c1-2	x	x	x	6.5%	x	x
N#CC(C#N)=NNc1ccc(OC(F)(F)F)cc1	x	x	x	-4.4%	x	x
COC(=O)c1cc2c(s1)=NC=NP=2(N1CCOCC1)N1CCOCC1	3.1%	0.7%	0.5%	-4.8%	28.2µM*!	-1.6%
C[C@]12CC[C@@H]3c4ccc(OC(=O)N(CCCl)CCCl)cc4CC[C@@H]3[C@H]1CC[C@@H]2OP(=O)(O)O	x	x	x	-4.1%	x	x
C=C[C@@H]1C[C@@]1(C)[C@@H](NP(=O)(c1ccccc1)c1ccccc1)c1ccccc1	18.5%	-2.3%	17.8µM*	-5.4%	3.2%	-12.6%
SMILES	MBNL1 CUG block	TCR act	Mito fusion yeast	Glioma ERSR ind	ClpP mod	AT treatment
Cc1cc(SCc2sc(-c3ccc(C(F)(F)F)c(F)c3)nc2C)ccc1OCC(=O)O	x	x	x	11.9%	x	x
Cc1cc(N2CCOCC2)nc2ccc(NC(=O)CCC(=O)N3CCC4(CC3)OCCO4)cc12	-4.8%	0.4%	-0.9%	0.3%	u	0.5%
Cc1ccc(S(=O)(=O)N2CCC(C(=O)N3CCC4(CC3)OCCO4)CC2)cc1	-11.7%	-28.1%	5.2%	-4.9%	-1.0%	4.7%
COc1ccc2c3c1OC1C(O)C=CC4[C@@H](C2)NCC[C@]314 (stereo partly specified)	x	x	x	0.2%	x	x
COc1ccc(C(=O)C(C)(C)NO)cc1	-6.7%	1.5%	-0.2%	-5.3%	2.1%	15.5%
CC1(C)[C@@H](C=C(Cl)Cl)[C@@H]1C(=O)OCc1c(F)c(F)cc(F)c1F	x	x	x	-4.3%	x	x
CNC(=O)Oc1cccc(-c2cn3cc(OC(=O)NC)ccc3n2)c1	u	-3.0%[46.1 µM]	-4.4%	1.3%	14.1µM*	33.8%
COc1ccc(Cl)cc1NC(=O)c1sc2nc3c(cc2c1N)N1CCC3CC1	x	x	2.3%	-0.1%	-14.3%	x
CC1=C(O)C(=O)[C@H]2O[C@@H]2C1=O	x	x	x	-11.6%	x	x
Nc1ccc(CCN2CCN(c3cccc(C(F)(F)F)c3)CC2)cc1	x	-1.8%	9.2µM*	-3.0%	-0.9%	x
S=c1[nH]nc(-c2ccco2)n1Cc1ccccc1	u	-8.8%	-0.5%	-1.2%	28.2µM*	x
CC(=O)[C@@]1(O)CC[C@@H]2[C@@H]3CCC4=CC(=O)CC[C@]4(C)[C@]3(F)[C@@H](O)C[C@@]21C	x	x	x	-4.2%	x	x
O=c1c2ccccc2nc(-c2ccco2)n1-c1ccc(Br)cc1	6.7%	12.7%	4.1%	-1.1%	1.2%	6.8%
COc1ccc(N2C(=O)C3[C@@H](C2=O)C2(Cl)C(Cl)=C(Cl)C3(Cl)C2(OC)OC)cc1 (stereo partly specified)	2.1%	-4.5%[46.1 µM]	13.0%	-3.9%	3.55µM*	0.4%
CN1CCc2cc(O)cc3c2[C@H]1Cc1ccc(O)c(O)c1-3	x	9.2%	3.7%	-14.7%	28.2µM*!	x
CO/C1=C\C(C)=C\[C@@H](C)[C@@H](O)[C@@H](C)C/C(C)=C/C=C/[C@H](OC)[C@@H]([C@@H](C)[C@@H](O)[C@H](C)[C@@]2(O)C[C@@H](O)[C@H](C)C(C(C)C)O2)OC1=O (stereo partly specified)	x	x	x	3.1%	x	x
C=C/C=C/CC1=C(C)[C@@H](OC(=O)[C@@H]2[C@@H](/C=C(\C)C(=O)OC)C2(C)C)CC1=O (tested in a mixture with another compound)	x	x	x	-4.6%	x	x
